# In PubChem BioAssay (NCATS):
# “And” between values parts separate entries of the source, which are not always exact repeats. Identical values can stand only once. Inconclusive results are not listed. The source made the active and inactive calls. Unless noted, calls come from the whole dose curve; as a rule, active = well fitted curve in the direction sought with a large enough effect; inconclusive = small, poorly fitted or top-dose-only effect, or another doubt; inactive = no such curve, though single readings can be large; an effect the other way counts as inactive or inconclusive.
# Legend:
# [1] = qHTS Assay for Identifying Gametocytocidal Compounds (AID 743244); note: potency is the fitted concentration of half-maximal effect; details: P. falciparum 3D7 stage III-V gametocytes, alamarBlue, 72 h; max response: stronger effect = lower value
# How it was run: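 A resazurin-based viability read-out was applied to mature P. falciparum gametocytes: 72 h compound treatment, then 24 h dye incubation, with falling fluorescence signalling gametocytocidal effect.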
# [2] = qHTS profiling for inhibitors of Plasmodium falciparum (3D7) proliferation (AID 743322);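 note: 100% = DMSO vehicle wells and 0% = 0.29 µM artemisinin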; details: P. falciparum 3D7 proliferation; at 28.7 µM (top of the series) unless noted
# How it was run: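 Erythrocytes infected with P. falciparum (0.3% parasitemia, 2.5% hematocrit) incubated with compounds 72 h at 37 C, 5% CO2. Lysis with saponin/Triton buffer containing SYBR Green I, overnight at room temperature in the dark; DNA fluorescence (485/535 nm) normalised to 0.29 uM artemisinin and DMSO.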
# [3] = qHTS profiling for inhibitors of Plasmodium falciparum (DD2) proliferation (AID 743323; call rule not given here); details: lower = more inhibition; at 28.7 µM (top of the series) unless noted
# How it was run: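 P. falciparum Dd2-infected erythrocytes (0.3% parasitemia, 2.5% hematocrit) exposed 72 h at 37 C, 5% CO2. Lysis with SYBR Green, overnight at room temperature, fluorescence 485/535 nm; normalized to 0.29 uM artemisinin and DMSO.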
# [4] = qHTS profiling for inhibitors of Plasmodium falciparum (HB3) proliferation (AID 743324); details: Plasmodium falciparum HB3 blood-stage proliferation; at 28.7 µM (top of the series) unless noted;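 note: 100% = DMSO vehicle wells and 0% = artemisinin-treated control wells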
# How it was run: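 P. falciparum HB3 grown in erythrocytes (0.3% parasitemia, 2.5% hematocrit final) with compound for 72 h at 37 C, 5% CO2. Parasite DNA detected by SYBR Green after saponin/triton lysis overnight; normalized to 0.29 uM artemisinin and DMSO.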
# [5] = qHTS for Inhibitors of Plasmodium falciparum (DD2) proliferation (AID 504314);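 note: parasite DNA measured by SYBR Green fluorescence after red cell lysis; plate controls were DMSO vehicle for no effect and artemisinin wells for full effect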; details: P. falciparum Dd2 in erythrocytes, SYBR Green growth, 72 h; series mostly up to 6.11 µM
# How it was run: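 Erythrocytes infected with P. falciparum Dd2 (0.3% parasitemia, 2.5% hematocrit) exposed to compound 72 h at 37C, 5% CO2. Parasite DNA quantified by SYBR Green fluorescence after saponin/Triton lysis overnight; normalized to 0.29 uM artemisinin and DMSO.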
# [6] = qHTS for Inhibitors of Plasmodium falciparum (GB4) proliferation (AID 504315);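 note: 0% = DMSO vehicle and -100% = 0.29 µM artemisinin control; nearly all actives have a fitted effect of over 50% in size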; details: P. falciparum GB4 in erythrocytes, SYBR Green DNA, 72 h; series mostly up to 6.7 µM
# How it was run: (§1)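 Erythrocytes infected with P. falciparum line (0.3% parasitemia, 2.5% hematocrit final) incubated with compounds 72 h at 37 °C, 5% CO2; SYBR Green lysis buffer added, fluorescence read next day. Normalized to 0.29 uM artemisinin and DMSO.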
# [7] = qHTS for Inhibitors of Plasmodium falciparum (7G8) proliferation (AID 504316);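 note: 0% = DMSO vehicle and -100% = 0.29 µM artemisinin full kill; nearly all actives have a fitted effect of over 65% in size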; details: P. falciparum 7G8 in erythrocytes, SYBR Green DNA, 72 h; series mostly up to 6.7 µM
# How it was run: as §1
# [8] = qHTS for Inhibitors of Plasmodium falciparum (HB3) proliferation (AID 504318);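 note: 0% = DMSO vehicle and -100% = artemisinin control; nearly all actives have a fitted effect of over 60% in size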; details: P. falciparum HB3 in erythrocytes, SYBR Green DNA, 72 h; series mostly up to 7.21 µM
# How it was run: as §1
# [9] = qHTS for Inhibitors of Plasmodium falciparum (CP250) proliferation (AID 504320);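 note: plate controls were DMSO vehicle for no effect and 0.29 µM artemisinin control for full effect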; details: P. falciparum CP250 in erythrocytes, SYBR Green DNA, 72 h; series mostly up to 6.7 µM
# How it was run: as §1
# [10] = biological target: Alpha-galactosidase (Coffea arabica) (UniProt Q42656); test: Counterscreen for Glucocerebrosidase Inhibitors: qHTS Assay for Coffee Bean alpha-Galactosidase at pH 4.5 (AID 957); details: purified coffee bean alpha-galactosidase, fluorogenic substrate; series mostly up to 76.9 µM;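 note: plate controls were enzyme alone for no effect and no enzyme for full effect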
# Sequence of Alpha-galactosidase (Coffea arabica) (Q42656 whole entry, looked up): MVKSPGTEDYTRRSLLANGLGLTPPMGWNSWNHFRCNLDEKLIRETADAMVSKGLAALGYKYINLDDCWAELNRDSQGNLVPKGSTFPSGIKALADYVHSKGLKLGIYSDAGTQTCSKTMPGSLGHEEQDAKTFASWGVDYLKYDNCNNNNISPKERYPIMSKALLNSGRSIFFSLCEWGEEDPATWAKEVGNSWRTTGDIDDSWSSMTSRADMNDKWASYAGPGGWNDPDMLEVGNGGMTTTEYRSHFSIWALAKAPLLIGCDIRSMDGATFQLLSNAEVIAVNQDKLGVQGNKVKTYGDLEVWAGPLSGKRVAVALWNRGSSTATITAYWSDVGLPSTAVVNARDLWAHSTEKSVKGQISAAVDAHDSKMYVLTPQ
# How it was run: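 Coffee bean alpha-galactosidase 2 nM, substrate 4-MU-alpha-Gal 80 uM, pH 4.5 citrate/Tween-20, 20 min RT. Cpd titration 0.7 nM–77 uM. Stop pH 10, fluorescence 365/440 nm; Hill-equation AC50.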
# [11] = biological target: Alpha-galactosidase (Coffea arabica) (UniProt Q42656); test: Counterscreen for Glucocerebrosidase Inhibitors: qHTS Assay for Coffee Bean alpha-Galactosidase at pH 5.9 (AID 998); details: coffee bean alpha-galactosidase enzyme assay; series mostly up to 76.9 µM;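 note: plate controls were uninhibited enzyme for no effect and no-enzyme basal signal for full effect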
# How it was run: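 Green coffee bean enzyme (2 nM final) was incubated with compounds (0.7 nM–77 uM) and 4-methylumbelliferyl alpha-D-galactopyranoside (80 uM) in citrate buffer pH 5.9, 20 min at room temperature. High-pH stop; fluorescence 365/440 nm; AC50 from Hill fits.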
# [12] = Nrf2 qHTS screen for inhibitors: Validation (AID 493153; active = well fitted inhibition curve with a large enough effect in the main read-out, with a control signal flat, not every such curve was filed as active; note: potency is the fitted concentration of half-maximal effect); details: A549 ARE-Fluc reporter, 18-24 h; Potency: luciferase luminescence; viability change: measured here: cytotoxicity max response
# How it was run: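 Luminescence from an ARE-firefly luciferase reporter in A549 cells gives Nrf2 inhibition; an earlier CellTiter-Fluor fluorescent read flags cytotoxicity. Cells in 5% FBS OPTI-MEM received compound dilution series for 18-24 h at 37°C.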
# [13] = qHTS for Inhibitors of ATXN expression: Validation (AID 588378); details: cell-based ATXN2 expression reporter assay, luminescence; note: potency is the fitted concentration of half-maximal effect; nearly all actives have a fitted effect of over 75% in size
# How it was run: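 Luminescence from an ATXN2-FFLuc reporter in HEK293 cells served as read-out after 24 h compound treatment at 37 degrees C; CellTiter-Fluor fluorescence was recorded first to assess viability.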
# [14] = biological target: Glucocorticoid receptor (Homo sapiens) (UniProt P04150); test: qHTS assay for small molecule agonists of glucocorticoid receptor signaling (AID 588532; active = well fitted curve in the direction sought with a large enough effect in the signal ratio, with a control signal flat; the % refers to the signal ratio;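 note: 100% = dexamethasone at 0.1 µM and 0% = DMSO only wells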); details: HeLa MMTV-bla, beta-lactamase ratio, agonist, 18 h; activation: stronger effect = higher value, percent of dexamethasone control, DMSO zero
# Sequence of Glucocorticoid receptor (Homo sapiens) (P04150 whole entry, looked up): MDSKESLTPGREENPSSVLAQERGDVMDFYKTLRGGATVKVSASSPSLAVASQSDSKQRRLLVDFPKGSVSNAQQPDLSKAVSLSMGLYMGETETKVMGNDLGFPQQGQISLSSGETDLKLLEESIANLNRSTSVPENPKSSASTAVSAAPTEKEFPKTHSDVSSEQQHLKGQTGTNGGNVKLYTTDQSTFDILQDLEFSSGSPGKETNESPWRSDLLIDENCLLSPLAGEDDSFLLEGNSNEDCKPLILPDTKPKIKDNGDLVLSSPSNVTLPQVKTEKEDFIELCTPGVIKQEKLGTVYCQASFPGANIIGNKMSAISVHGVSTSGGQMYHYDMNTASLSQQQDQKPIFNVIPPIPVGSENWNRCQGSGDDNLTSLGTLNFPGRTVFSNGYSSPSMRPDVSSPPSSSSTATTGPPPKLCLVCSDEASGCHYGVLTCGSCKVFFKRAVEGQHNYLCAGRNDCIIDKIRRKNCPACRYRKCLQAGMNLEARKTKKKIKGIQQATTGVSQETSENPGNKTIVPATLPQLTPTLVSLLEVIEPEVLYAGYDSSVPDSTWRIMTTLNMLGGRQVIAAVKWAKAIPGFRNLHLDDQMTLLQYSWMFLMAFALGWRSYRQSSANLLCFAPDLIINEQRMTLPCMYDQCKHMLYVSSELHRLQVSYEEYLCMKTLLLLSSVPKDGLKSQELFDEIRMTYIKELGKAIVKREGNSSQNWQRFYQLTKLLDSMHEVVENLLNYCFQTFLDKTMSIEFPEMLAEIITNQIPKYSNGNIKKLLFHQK
# How it was run: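 Titration series, up to 92 uM, applied to GRE-bla HeLa cells for 18 h at 37 C. Detection by CCF4 FRET substrate after 2 h at RT.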
# [15] = MultiTox-Fluor Cytotoxicity Assay - LYMP1-001 - Live Cells (AID 947); details: LYMP1-001 lymphoblastoid cells, live-cell protease fluorescence viability; series mostly up to 92.2 µM;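 note: 0% = DMSO only and full inhibition = tetraoctylammonium bromide control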
# [16] = Cell Viability - LYMP2-005 (AID 967); details: LYMP2-005 lymphoblastoid cell viability; series mostly up to 92.2 µM;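 note: plate controls were DMSO only for no effect and 92 µM tetraoctylammonium bromide control for full effect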
# How it was run: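 CellTiter-Glo luminescence (cellular ATP) read-out; LYMP2-005 lymphoblastoid cells, 2500/well, 5 h pre-incubation, then 24 h compound exposure at 37 C in complete medium. Tetraoctylammonium bromide positive control; AC50 by standard Hill fit.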
# [17] = qHTS assay for small molecule activators of the human pregnane X receptor (PXR) signaling pathway (AID 720659; call rule not given here; note: 0% is about no effect); details: DPX-2 HepG2 CYP3A4-luciferase, 24 h; series mostly up to 92.3 µM
# [18] = qHTS assay for small molecule agonists of retinoid X receptor alpha signaling (AID 588544); details: HEK293T RXRa-UAS-bla, beta-lactamase reporter, 18 h; 530 nm emission
# [19] = biological target: Cytochrome P450 2C9 (Homo sapiens) (UniProt P11712); test: qHTS Assay for Inhibitors and Substrates of Cytochrome P450 2C9 (AID 883); details: recombinant CYP2C9, luciferin-H luminescence, 60 min; series mostly up to 57.1 µM; note: % is set by controls: 0 for no effect and ±100 for the full control effect; nearly all actives have a fitted effect of over 60% in size
# Sequence of Cytochrome P450 2C9 (Homo sapiens) (P11712 whole entry, looked up): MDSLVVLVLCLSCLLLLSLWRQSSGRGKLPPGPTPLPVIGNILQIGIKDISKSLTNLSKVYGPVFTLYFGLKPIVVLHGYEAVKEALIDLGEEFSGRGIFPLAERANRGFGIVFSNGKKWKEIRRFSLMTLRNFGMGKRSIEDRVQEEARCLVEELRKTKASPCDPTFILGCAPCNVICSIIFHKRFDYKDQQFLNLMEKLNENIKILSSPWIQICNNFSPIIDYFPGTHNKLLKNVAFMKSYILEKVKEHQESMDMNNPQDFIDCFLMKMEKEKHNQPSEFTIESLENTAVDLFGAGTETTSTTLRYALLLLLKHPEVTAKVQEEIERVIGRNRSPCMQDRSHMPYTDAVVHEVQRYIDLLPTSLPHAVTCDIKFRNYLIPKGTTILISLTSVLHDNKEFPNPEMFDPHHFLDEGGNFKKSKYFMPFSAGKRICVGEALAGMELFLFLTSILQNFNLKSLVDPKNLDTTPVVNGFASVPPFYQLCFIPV
# How it was run: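 A luminogenic readout tracked human CYP2C9 (10nM) converting deoxyluciferin (100uM, at KM) in 25mM KPO4 during 60 min at 37C with regenerated NADPH. Values normalized to 57uM sulphaphenazole as complete inhibition.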
# [20] = biological target: Cytochrome P450 2D6 (Homo sapiens) (UniProt P10635); test: qHTS Assay for Inhibitors and Substrates of Cytochrome P450 2D6 (AID 891); details: recombinant CYP2D6, luciferin-ME EGE luminescence; series mostly up to 57.1 µM; note: nearly all actives have a fitted effect of over 60% in size; note: potency is the fitted concentration of half-maximal effect
# Sequence of Cytochrome P450 2D6 (Homo sapiens) (P10635 whole entry, looked up): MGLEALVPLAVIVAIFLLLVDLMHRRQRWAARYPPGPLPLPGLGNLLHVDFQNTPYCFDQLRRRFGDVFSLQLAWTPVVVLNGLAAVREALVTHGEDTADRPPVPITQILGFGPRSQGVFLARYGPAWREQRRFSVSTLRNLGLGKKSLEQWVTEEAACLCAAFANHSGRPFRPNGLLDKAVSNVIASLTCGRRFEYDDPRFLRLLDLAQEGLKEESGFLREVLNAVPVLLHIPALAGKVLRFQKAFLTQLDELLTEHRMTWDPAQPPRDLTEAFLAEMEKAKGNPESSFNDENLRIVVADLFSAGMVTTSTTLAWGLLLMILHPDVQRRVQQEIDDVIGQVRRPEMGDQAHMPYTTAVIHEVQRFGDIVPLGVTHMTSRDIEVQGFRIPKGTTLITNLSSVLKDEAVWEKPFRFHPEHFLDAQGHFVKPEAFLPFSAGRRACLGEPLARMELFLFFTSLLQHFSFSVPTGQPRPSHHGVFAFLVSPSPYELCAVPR
# How it was run: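 Human CYP2D6 (5 nM) with 30 uM Luciferin-ME EGE (at Km) in 100 mM KPO4, compound preincubated 10 min, then NADPH regeneration system for 60 min at room temperature. Luciferin read by luminescence; normalized to 1.43 uM quinidine.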
smiles,measurement,setting,value
C[C@@H]1CC[C@H]2[C@@H](C)C(=O)O[C@@H]3OC4(C)CC[C@@H]1C32OO4 (some centres undefined),Potency,[1],0.136 µM (active)
same,remaining parasite growth % (stronger effect = lower value),[2],-0.139% [at 57.5 µM]
same,"activity, percent of control",[3],0.0598% [at 57.5 µM]
same,"remaining proliferation (% of control), lower = more inhibition",[4],0.0815% [at 57.5 µM]
CCC1CN2CCC1CC2[C@@H](Oc1cc2ccccc2c2ccccc12)c1ccnc2ccc(O)cc12 (some centres undefined),outcome,[5],inactive
same,outcome,[6],inactive
same,outcome,[7],inactive
same,outcome,[8],inactive
same,outcome,[9],inactive
CC[C@@H](CO)Nc1nc(NCc2ccccc2)c2ncn(C(C)C)c2n1,outcome,[10],inactive
same,outcome,[11],inactive
same,Potency,[12],18.4 µM (active)
same,viability change,[12],-22.6%
same,Potency,[13],31.6 µM (active)
C#CCN1CC(=O)N(COC(=O)[C@@H]2[C@@H](C=C(C)C)C2(C)C)C1=O,activation,[14],-0.459% (inactive)
CN1[C@H]2CC(OC(=O)[C@H](CO)c3ccccc3)C[C@H]1[C@H]1O[C@H]12 (some centres undefined),Potency,[15],inactive
same,Potency,[16],inactive
CC(C)N(C(=O)CCl)c1ccccc1,outcome,[17],inactive
O=C(NC(=O)c1c(F)cccc1F)Nc1ccc(Cl)cc1,max response,[18],-17.2%
same,outcome,[17],inactive
O=C1C=C2C(=CCOC2O)O1 (centres undefined),outcome,[17],inactive
CCN1C[C@@]2(COC)[C@H](O)C[C@H](OC)[C@@]34[C@@H]5C[C@@]6(O)[C@H](OC(=O)c7ccccc7)[C@H]5[C@@](OC(C)=O)([C@H]([C@@H](OC)[C@H]23)[C@H]14)[C@H](O)[C@@H]6OC,Potency,[19],inactive
C[C@@H]1O[C@H](O[C@H]2C[C@@H](O)[C@]3(CO)[C@H]4[C@H](O)C[C@]5(C)[C@@H](C6=CC(=O)OC6)CC[C@@]5(O)[C@H]4CC[C@]3(O)C2)[C@@H](O)[C@H](O)[C@H]1O,Potency,[20],inactive
C=CCO[C@@H](Cn1ccnc1)c1ccc(Cl)cc1Cl,Potency,[20],5.01 µM (active)
CCOc1nc(NC)nc(NC(=O)NS(=O)(=O)c2ccccc2C(=O)OC)n1,activation,[14],15% (inactive)
CCOP(=O)(SC(C)CC)SC(C)CC (centres undefined),activation,[14],-2.32% (inactive)
same,max response,[18],-25%
same,outcome,[17],inactive
C/C(=N\C(N)=O)N(C)Cc1ccc(Cl)nc1,max response,[18],-8.24%
same,outcome,[17],inactive
O=S1OC[C@@H]2[C@H](CO1)[C@@]1(Cl)C(Cl)=C(Cl)[C@]2(Cl)C1(Cl)Cl (some centres undefined),activation,[14],-18.2% (inactive) and -5.58% (inactive)
FC(F)(F)c1ccc(OCCCOc2c(Cl)cc(OCC=C(Cl)Cl)cc2Cl)nc1,activation,[14],9.84% (inactive)
same,max response,[18],5.75%
same,outcome,[17],inactive
CCOP(=S)(OCC)SCC(=O)NC(C)C,max response,[18],-3.21%
CCOC1Oc2ccc(OS(C)(=O)=O)cc2C1(C)C (centres undefined),max response,[18],7.47%
COCc1cnc(C2=NC(C)(C(C)C)C(=O)N2)c(C(=O)O)c1 (centres undefined),outcome,[17],inactive
Cc1cc(Cl)ccc1OCC(=O)O,activation,[14],-2.21% (inactive) and 11.1% (inactive)
same,max response,[18],-7.53%
same,outcome,[17],inactive
C/C=C(\C)C(=O)O[C@H]1C[C@@H](OC(C)=O)[C@@]2(C(=O)OC)CO[C@H]3[C@@H](O)[C@@](C)([C@]45O[C@@]4(C)[C@H]4C[C@@H]5O[C@@H]5OC=C[C@@]54O)[C@H]4[C@]1(CO[C@]4(O)C(=O)OC)[C@@H]32,activation,[14],4.96% (inactive)
same,max response,[18],-0.369%
COc1nc(C)nc(NC(=O)NS(=O)(=O)c2ccccc2CCC(F)(F)F)n1,activation,[14],-2.83% (inactive)
same,max response,[18],-27.4%
same,outcome,[17],inactive
CCOP(=S)(OCC)Oc1ncn(-c2ccccc2)n1,max response,[18],-6.39%
O=[As](O)(O)O,activation,[14],-5.56% (inactive)
same,outcome,[17],inactive
C=CC(=O)NCO,activation,[14],-0.576% (inactive) and 6.11% (inactive)
same,max response,[18],-12.6% and -9.15%
same,outcome,[17],inactive
CCOP(=O)(OCC)SCSC(C)(C)C,activation,[14],-2.2% (inactive)
same,max response,[18],4.09%
same,outcome,[17],inactive
